Reference: the supplement of paper PMC10127200
“And” between values parts separate entries of the source, which are not always exact repeats. Equal entries are not always repeated. Structures can show the parent of a compound that is named as a salt.

Key:
Test in all cases: Euclidean distance of Cell Painting phenotypic profile (signed KS, 77 features) to DMSO centroid (dimensionless distance); 5 or 10 uM (library dependent); higher = stronger phenotypic change vs DMSO (phenoactivity)
Conditions in all cases: 48 h
786-O = system: 786-O
Summary of the method: (§1)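 Stained cells were imaged confocally at 20X with 9 fields per well, after 48 h of exposure to library compounds at 10 or 5 uM (set by library; 0.1% DMSO final). The cells were five cancer lines and a healthy fibroblast line. From the images, Harmony extracted 77 features, each expressed as a signed Kolmogorov-Smirnov statistic relative to same-plate vehicle wells. Phenoactivity is measured as Euclidean distance to the median vehicle profile, using plate-position-corrected, correlation-weighted profiles averaged across replicates at the top dose.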

A549 = system: A549
Summary of the method: as §1

DU145 = system: DU145
Summary of the method: as §1

FB = system: FB
Summary of the method: as §1

HEPG2 = system: HEPG2
Summary of the method: as §1

OVCAR4 = system: OVCAR4
Summary of the method: as §1

Compound	Euclidean distance (786-O)	Euclidean distance (A549)	Euclidean distance (DU145)	Euclidean distance (FB)	Euclidean distance (HEPG2)	Euclidean distance (OVCAR4)
CC1Oc2cc(cnc2N)-c2c(nn(C)c2C#N)CN(C)C(=O)c2ccc(F)cc21 (stereo not drawn)	0.876	1.02	1.34	1.55	2.11	1.26
Nc1ncccc1-c1nc2ccc(-c3ccccc3)nc2n1-c1ccc(C2(N)CCC2)cc1 [Miransertib (ARQ 092) HCl]	4.75	4.1	2.87	4.17	4.52	3.46
OCc1ccc(Cl)cc1Cl [2.4-dichlorobenzyl alcohol]	0.68	0.36	1.13	0.663	0.329	1.56
O=C(CCCCCCC(=O)NO)NO [Suberohydroxamic acid]	1.22	1.22	1.18	2.06	1.84	1.28
CO[C@@H](C(=O)N1Cc2[nH]nc(NC(=O)c3ccc(N4CCN(C)CC4)cc3)c2C1)c1ccccc1	1.39	1.46	1.66	1.66	1.25	1.03
CCC[C@@H]1C[C@@H](C(=O)N[C@@H]([C@H]2O[C@H](SC)[C@H](O)[C@@H](O)[C@H]2O)[C@H](C)Cl)N(C)C1 [Clindamycin]	0.793	0.77	0.629	1.14	0.601	0.602
C[C@@H]1CCN(C(=O)CC#N)C[C@@H]1N(C)c1ncnc2[nH]ccc12	0.925 and 0.548	0.553 and 0.511	1.04 and 0.639	0.618 and 0.551	0.886 and 0.785	0.908 and 0.677
Cc1cc(NS(=O)(=O)c2ccc(N)cc2)nc(C)n1 [sulfaisodimidine]	0.897	0.563	0.503	0.948	0.529	0.686
NCc1ccccc1CC(=O)N[C@@H]1C(=O)N2C(C(=O)O)=C(CSc3nnnn3CC(=O)O)CS[C@H]12 [Ceforanide]	0.783	0.791	1.07	1.16	0.834	1.64
CC(C)(CO)[C@@H](O)C(=O)NCCC(=O)O [D-Pantothenic acid]	1.36	0.696	0.734	1.08	0.485	1.11
CCCCOCCOCCOCc1cc2c(cc1CCC)OCO2 [Piperonyl butoxide]	0.659	1.99	0.875	0.892	1.06	1.04
O=C(Nc1ncc(SCCN2CCCC2)s1)[C@]1(c2ccc(S(=O)(=O)C3CC3)cc2)C[C@H]1C1CCCCC1	5.07	2.38	3.02	3.03	3.45	1.44
CCn1cc(C(=O)O)c(=O)c2cc(F)c(N3CCN(C)CC3)cc21 [Pefloxacin Mesylate]	1.56	0.826	0.983	1.04	1.02	1.3
COC1=C2C[C@@H](C)C[C@H](OC)[C@H](O)[C@@H](C)/C=C(\C)[C@H](OC(N)=O)[C@@H](OC)/C=C\C=C(/C)C(=O)NC(=CC1=O)C2=O [Geldanamycin]	2.87	3.3	3.52	3.35	1.8	2.91
Cc1cccc(CC(=O)N2CCc3c2ccc(-c2cn(C)c4ncnc(N)c24)c3F)n1	1.25	2.13	1.84	1.96	1.24	1.35
CC(=O)Oc1cc(C(C)C)c(OCCN(C)C)cc1C [Moxisylyte hydrochloride]	0.394	0.612	1.83	1.12	0.369	0.608
CNC(=O)c1ccc(-c2cnc3ncc(Cc4ccc5ncccc5c4)n3n2)cc1F	1.36	0.853	0.871	0.899	0.745	0.726
COc1ccc(-c2cnc3c(-c4cccc5ncccc45)cnn3c2)cc1	0.556	0.926	1.07	0.678	0.785	0.818
CC(=O)O[C@H]1C[C@@]2(C)[C@@H](C[C@@H](O)[C@H]3[C@@]4(C)CC[C@@H](O)[C@@H](C)[C@@H]4CC[C@@]32C)/C1=C(\CCC=C(C)C)C(=O)O [Fusidine]	0.63	0.807	0.822	0.84	0.634	1.3
CC(C)CCNC(=O)[C@H](CC(C)C)NC(=O)[C@H]1O[C@@H]1C(=O)O [Loxistatin Acid (E-64C)]	1.6	2.18	1.48	1.04	1.44	1.5
O=C(O)C(Cc1c[nH]c2ccccc12)N1C(=O)c2ccccc2C1=O (stereo not drawn)	0.991	0.979	0.681	0.852	0.417	0.641
Nc1ccn([C@@H]2O[C@H](CO)[C@@H](O)C2(F)F)c(=O)n1 [Gemcitabine]	2.58	2.74	3.26	2.91	2.74	2.98
CC(C)(C)C(O)/C=C/c1ccc2c(c1)OCO2 (stereo not drawn) [Stiripentol]	0.796	0.894	1.07	0.983	0.456	0.801
O[C@@H]1CO[C@H]2[C@@H]1OC[C@@H]2O [Isosorbide]	1.15	0.673	1.24	1.02	0.565	1.64

Compound	Euclidean distance (786-O)	Euclidean distance (A549)	Euclidean distance (DU145)	Euclidean distance (FB)	Euclidean distance (HEPG2)	Euclidean distance (OVCAR4)
CNS(=O)(=O)C[C@H]1CC[C@H](N(C)c2[nH]cnc3nccc2-3)CC1	1.06	0.94	1.61	1.3	0.907	0.949
CN(C)CCn1nnnc1SCC1=C(C(=O)O)N2C(=O)[C@@H](NC(=O)Cc3csc(N)n3)[C@H]2SC1 [Cefotiam hydrochloride]	1.2	1.06	0.774	0.93	0.739	0.935
C[C@@](Cc1ccc(O)c(O)c1)(NN)C(=O)O [Carbidopa]	1.38	1.06	0.985	1.1	0.878	1.05
c1cnc(NCc2ccc(CNc3ncccn3)cc2)nc1	1.17	0.784	0.977	0.642	0.488	1.22
CCCCCCNC(=O)n1cc(F)c(=O)[nH]c1=O [Carmofur]	2.44	2.89	1.27	2.91	2.49	2.82
O=C1CCc2ccc(OCCCCN3CCN(c4cccc(Cl)c4Cl)CC3)cc2N1 [Aripiprazole]	1.08	0.975	0.573	0.979	0.512	1.21
O=c1[nH]cnc2c1ncn2[C@H]1CC[C@@H](CO)O1 [Didanosine]	1.21	1.3	1.12	0.891	0.649	0.793
COc1cnc(NS(=O)(=O)c2ccc(N)cc2)nc1 [Sulfameter]	1.33	1.11	0.768	1.28	1.49	1.5
Cc1cn(-c2cc(NC(=O)c3ccc(C)c(Nc4nccc(-c5cccnc5)n4)c3)cc(C(F)(F)F)c2)cn1 [Nilotinib hydrochloride]	2.28	4.11	3.01	1.85	3.37	3.14
C[N+]1(C)[C@@H]2CC[C@H]1C[C@@H](OC(=O)C(O)c1ccccc1)C2 (stereo partly drawn) [Homatropine Methylbromide]	0.885	1.85	1.26	1.47	0.52	0.995
CC(C)C[C@H](NC(=O)CNC(=O)c1cc(Cl)ccc1Cl)B1OC(=O)C(CC(=O)O)(CC(=O)O)O1	4.77	3.73	5.36	3.94	4.23	4.36
CN(C)c1nc(N(C)C)nc(N(C)C)n1 [Altretamine]	1.11	0.902	0.807	1.32	0.597	0.929
CC1CNc2c(cccc2S(=O)(=O)N[C@@H](CCCNC(=N)N)C(=O)N2CC[C@@H](C)C[C@@H]2C(=O)O)C1 (stereo partly drawn) [Argatroban]	0.618	0.352	0.62	0.896	0.99	0.903
O=c1c(-c2ccc(O)cc2)coc2cc(O)cc(O)c12 [Genistein]	1.75	1.52	1.14	1.28	0.498	1.13
N=C(N)c1ccc(N=NNc2ccc(C(=N)N)cc2)cc1 [Diminazene Aceturate]	1.25	1.11	1.1	0.72	2.06	0.868
CCOCC(O)COc1ccc(NC(=O)CC[S+](C)C)cc1 (stereo not drawn) [Suplatast Tosylate]	1.48	1.01	1.47	1.14	0.648	1.13
N[C@@H](Cc1cc(I)c(Oc2ccc(O)c(I)c2)c(I)c1)C(=O)O [Triiodothyronine]	1.04	1.57	1.08	0.968	0.865	1.58
O=C1[C@H]2CCCC[C@H]2C(=O)N1CCCCN1CCN(c2nsc3ccccc23)CC1 [Perospirone hydrochloride]	2.05	1.44	1.08	1.59	1.05	1.36
CC(C)N(C[C@H]1O[C@@H](n2cnc3c(N)ncnc32)[C@H](O)[C@@H]1O)[C@H]1C[C@@H](CCc2nc3cc(C(C)(C)C)ccc3[nH]2)C1	0.867	0.931	1.3	1.28	0.884	0.955
CC(C)(C)C#Cc1cc(N(C(=O)[C@H]2CC[C@H](C)CC2)[C@H]2CC[C@H](O)CC2)c(C(=O)O)s1 [VX-222 (VCH-222. Lomibuvir)]	0.681	0.474	1.14	0.678	2.05	0.601
O=C(O)P(=O)(O)O [Foscarnet Sodium]	1.83	0.762	1.18	0.986	0.776	1.11
C=CC(=O)Nc1cccc(Oc2nc(Nc3ccc(N4CCN(C)CC4)cc3)nc3ccsc23)c1	4.18	3.94	2.73	3.64	3.85	3.57
O=C1NC(=O)C(c2ccccc2[N+](=O)[O-])=C1Nc1ccc(O)c(Cl)c1	1.2	0.916	0.978	0.936	0.886	1.1
Nc1ncn([C@H]2C[C@H](O)[C@@H](CO)O2)c(=O)n1 [Decitabine]	1.92	1.42	1.18	1.43	1.56	1.55
